Source: PubChem BioAssay (Sanford-Burnham Center for Chemical Genomics)
PABP FP inh – PABP poly(A) RNA binding inhibitors, primary screen, biochemical, fluorescence polarization, uHTS. Polyadenylate-binding protein 1 (Homo sapiens), P11940. calls only at 35 µM. 290,000 compounds, 1% hits;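 note: calls also rest on retests at 20 µM and on dose response follow-up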
Target sequence (P11940 whole entry, looked up): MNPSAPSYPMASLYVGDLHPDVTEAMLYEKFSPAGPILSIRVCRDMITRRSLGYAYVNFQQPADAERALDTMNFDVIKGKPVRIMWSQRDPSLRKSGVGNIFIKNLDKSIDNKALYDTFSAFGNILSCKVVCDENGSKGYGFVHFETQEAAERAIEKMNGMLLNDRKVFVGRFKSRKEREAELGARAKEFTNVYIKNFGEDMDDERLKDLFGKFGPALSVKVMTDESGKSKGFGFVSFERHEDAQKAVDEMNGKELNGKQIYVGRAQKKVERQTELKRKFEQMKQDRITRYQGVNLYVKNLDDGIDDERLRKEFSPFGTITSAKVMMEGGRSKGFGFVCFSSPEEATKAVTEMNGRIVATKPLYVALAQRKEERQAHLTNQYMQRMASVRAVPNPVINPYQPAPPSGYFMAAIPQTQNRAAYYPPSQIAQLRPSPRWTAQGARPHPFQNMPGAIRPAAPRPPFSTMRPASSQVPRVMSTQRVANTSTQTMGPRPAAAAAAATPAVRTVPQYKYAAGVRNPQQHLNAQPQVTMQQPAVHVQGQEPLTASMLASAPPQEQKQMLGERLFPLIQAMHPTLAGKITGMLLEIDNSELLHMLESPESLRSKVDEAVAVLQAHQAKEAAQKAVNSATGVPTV
PHOSPHO1 block – PubChem AID 1565 | Phosphoethanolamine/phosphocholine phosphatase (Homo sapiens), Q8TCT1 | recombinant PHOSPHO1, absorbance phosphatase assay | inhibition, % at 13.3 µM | 290,000 compounds, 1.1% hits; in the data active = inhibition above about 60%
A3G deaminase – APOBEC3G DNA deaminase inhibitors, primary screen, biochemical, fluorescence, single-stranded DNA substrate, uHTS; 330,000 compounds, 0.28% hits; inhibition, % at 20 µM; recombinant A3G, ssDNA deamination FAM/TAMRA fluorescence; DNA dC->dU-editing enzyme APOBEC-3G (Homo sapiens), Q9HC16;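 active = inhibition of at least 40% at 20 µM, with no more than 30% in the related APOBEC3A deaminase screen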;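 note: plate controls were DMSO wells with A3G for no effect and wells lacking A3G enzyme for full effect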
A3A deaminase – APOBEC3A ssDNA deaminase inhibitors, primary screen, selectivity assay for APOBEC3G inhibitor project, biochemical, FAM/TAMRA oligo cleavage fluorescence | AID 493011, 2011 | inhibition, % at 20 µM | recombinant A3A, FAM/TAMRA ssDNA deamination fluorescence | 330,000 compounds, 0.41% hits | DNA dC->dU-editing enzyme APOBEC-3A (Homo sapiens), P31941;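 active = at least 40% inhibition at 20 µM here, with at most 30% in a related deaminase screen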;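 note: plate controls were A3A with DMSO for no effect and wells lacking A3A enzyme for full effect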
eIF4H FP inh – human eIF4H binding inhibitors, primary screen, translation initiation inhibitor project, biochemical, uHTS, fluorescence polarization; Eukaryotic translation initiation factor 4H (Homo sapiens), Q15056; eIF4H fluorescence polarization binding assay; inhibition, % at 35 µM; 290,000 compounds, 0.94% hits;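 note: calls also rest on retests at 20 µM and on dose response follow-up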
PABP1 MLLE inh – inhibitors of PABP1 MLLE–PAM2 peptide binding, primary screen, biochemical, fluorescence polarization, FITC-PAM2, GST-MLLE; Polyadenylate-binding protein 1 (Homo sapiens), P11940; inhibition, % at 20 µM; AID 588489, 2011; 360,000 compounds, 0.36% hits; in the data active = inhibition above about 35%, passing the limit was not always enough;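 note: plate controls were DMSO wells with GST-MLLE for no effect and wells lacking GST-MLLE protein for full effect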
* = called active by the depositor; i = inactive; ? = inconclusive; / = not tested or not shown; + = active, no number. Compounds with a hit are over-represented: about 2.6% of the library has one in this group of screens. Unless noted, the rule behind the calls is not given here.

SMILES | PABP FP inh | PHOSPHO1 block | A3G deaminase | A3A deaminase | eIF4H FP inh | PABP1 MLLE inh
Cc1ccc(NCC(=O)c2ccccc2)cc1Cl | i | 5.7 | -8.2 | -3.6 | -7.2 | 14.9
Cc1ccc(-c2nn(CCC(N)=O)c(=O)c3ccccc23)cc1 | i | -11.2 | 2.4 | 1.8 | -3.6 | -2.2
CN1C=CC2=C(C#N)C(N)C(C#N)(C#N)[C@H](c3ccccc3)[C@H]2C1 (stereo partly specified) | i | 2.9 | -11.4 | -1.2 | ? | 48.4*
c1ccc(C[n+]2csc3ccccc32)cc1 | i | 56.5 | 2.1 | -1.8 | -12.4 | 43.0*
COC(Cc1n[nH]c(=S)n1-c1ccccc1)OC | i | 79.0* | -9.2 | -3.5 | -11.3 | 9.9
CC(=O)Nc1ccc(Nc2ccc3c4c(cc(=O)n3C)-c3ccccc3C(=O)c24)cc1 | i | 16.5 | 10.7 | 6.8 | 80.2 | 65.0*
Cn1c(SCC(=O)NC2CCCC2)nnc1-c1ccccn1 | i | 27.6 | -4.9 | 1.6 | -5.6 | 2.1
CN1C(=O)NC(c2cccc([N+](=O)[O-])c2)C2=C1CCCC2=O (stereo unspecified) | i | 11.4 | -10.3 | -6.0 | -8.7 | -2.2
COc1cccc(OC)c1C(=O)Nc1cccc(-n2cnnn2)c1 | i | 72.5* | -1.3 | -2.5 | -4.3 | -5.3
C=CCn1c(C)cc(C(=O)CSc2nnc3c(Cl)cc(Cl)cn23)c1C | i | 62.2* | -6.2 | -5.5 | -10.3 | -14.8
c1ccc(OCc2nnc3n2N=C(c2ccccc2)CS3)cc1 | i | 59.3 | 38.4 | 4.1 | -10.4 | 13.3
CCN(CC)C(=O)CSc1nnc2sc3ccccc3n12 | i | 62.1* | -3.7 | 0.2 | 0.3 | -61.1
O=c1cc(-c2ccc(O)cc2)oc2c1ccc1ccccc12 | / | / | -4.3 | -2.2 | / | -21.9
O=C1c2nc3cc(-c4ccco4)[nH]n3c(=O)c2CN1C1CCCCC1 | + | -4.4 | 66.1 | 71.3 | 50.0* | 12.3
O=c1oc2ccc3ccccc3c2cc1-c1nnc(-c2ccccc2)o1 | i | 4.6 | -3.5 | 0.5 | 10.7 | 0.0
Cc1cc(C)c(C)c(C(=O)CSc2nnc(-c3ccc4[nH]c(C)c(C)c4c3)o2)c1C | i | 61.1* | -8.9 | -3.4 | 0.2 | -138.8
O=C(O)CCc1ccc(-c2cccs2)n1CCC(=O)O | + | 28.9 | 11.7 | 28.4 | 49.2* | 7.1
CCCc1cc(=O)[nH]c(SCC(=O)N2CCN(S(=O)(=O)c3ccc(Cl)cc3)CC2)n1 | i | 5.6 | -0.2 | 2.2 | 56.0* | 10.4
CCOC(=O)c1c(S(=O)(=O)NCC(=O)Nc2ccccc2OC)c(C)n(C)c1C | i | 39.5 | -6.0 | -5.3 | -9.5 | -9.6
CCOC(=O)c1sc(NC(=O)CSc2nnc(Cc3ccccc3)o2)c(C#N)c1C | i | 86.1* | 11.4 | -6.4 | -4.9 | 20.6
CCn1ccnc1CN(C)C(=O)c1cc(COc2ccccc2SC)on1 | i | 46.5 | -5.7 | -1.7 | -6.7 | 2.0
Cc1ccc(C2CC2c2n[nH]c(=S)n2-c2ccc(C)cc2)cc1 (stereo unspecified) | i | 89.7* | -6.7 | -3.8 | 5.1 | -15.5
CCNCc1ccccc1OCc1ccccc1 | i | 68.6* | -5.3 | 0.4 | 9.4 | -7.8
CCOC(=O)N1CCN(Cc2ccc(O)c3ncccc23)CC1 | i | -99.0 | -4.7 | -5.7 | 13.0 | /
CC1(OC(=O)C2CCCC2)C(=O)C=C2C=C(c3ccsc3)N(CCN3CCOCC3)C=C2C1=O (stereo unspecified) | + | 17.7 | -8.5 | -2.7 | 101.0 | /
SMILES | PABP FP inh | PHOSPHO1 block | A3G deaminase | A3A deaminase | eIF4H FP inh | PABP1 MLLE inh
Cc1cc(/C([O-])=C(/C(=S)Nc2ccccc2)[n+]2ccccc2)c(C)n1-c1ccccc1 | + | 44.1 | -0.3 | 0.1 | 60.8* | -21.5
Cc1ccc2cc(C#N)c(NCCNC(=S)NCCCN(C)C)nc2c1C | i | 64.2* | -7.3 | 4.0 | -10.2 | -15.8
COc1ccc(OC)c(NC(=O)CSc2ncccn2)c1 | i | 76.5* | -5.9 | 26.1 | -6.4 | -71.8
O=C(NCC(c1ccco1)N1CCCC1)c1cccc(S(=O)(=O)Nc2ccc(F)cc2)c1 (stereo unspecified) | / | / | -9.1 | -3.6 | / | -1.0
Nc1cc(S(=O)(=O)Nc2ccccc2Cl)ccc1N1CCCC1 | i | -148.2 | -3.2 | -2.8 | 1.1 | 9.8
COc1ccccc1C(=O)NC(=O)COC(=O)CNC(=O)c1ccc(Cl)c([N+](=O)[O-])c1 | / | / | 4.0 | -1.9 | / | 1.2
COc1ccc(CCn2c(C)cc(C(=O)CSc3nc(N)cc(=O)[nH]3)c2C)cc1 | i | -79.9 | -0.6 | 5.3 | -6.7 | -0.7
CCOC(=O)c1sc(NC(=O)Cc2ccc(C)cc2)nc1C | i | 61.8* | -4.9 | -0.9 | 1.7 | -11.3
COCCn1c(SCc2nc3ccccc3c(=O)[nH]2)nc2ccccc2c1=O | i | 32.2 | -10.8 | 5.8 | -6.9 | -3.0
Nc1ccc(C(CC(=O)O)n2cccc2)cc1 (stereo unspecified) | + | -25.8 | 3.7 | 8.0 | 67.4* | 13.2
CCc1nc2ccccc2c(=O)n1/N=C/c1ccc(Cl)cc1 | / | / | -2.6 | -0.4 | / | -12.5
Cc1ccc(C)c(-c2nnc(NC(=O)Cc3ccccc3)o2)c1 | i | 22.3 | -6.0 | -4.3 | -6.6 | -1.4
O=C(CN1C(=O)NC2(CCc3ccccc32)C1=O)NCc1cccc(C(F)(F)F)c1 (stereo unspecified) | / | / | -6.2 | -3.0 | / | -3.0
Cc1ccc2nc(-c3ccc(N4C(=NC(=O)CCC(=O)O)SC5CS(=O)(=O)CC54)cc3)sc2c1 (stereo unspecified) | + | -13.9 | 5.2 | 27.1 | 69.5* | -10.2
N#Cc1ccc(NC(=O)COC(=O)CCc2nc3ccccc3c(=O)[nH]2)cc1 | i | 18.9 | -6.9 | -0.7 | 2.9 | -18.4
COc1cc(/C=C/C(=O)OCC(=O)NCCN2C(=O)CSC2=O)ccc1OCC#N | / | / | -4.9 | -1.8 | / | -9.6
O=C(O)CSc1cc(NS(=O)(=O)c2ccc(Br)cc2)c2ccccc2c1O | i | -54.8 | / | / | 5.6 | 46.1*
O=C(CSc1nnc(-c2ccccc2F)n1C1CC1)N1CCCC1 | / | / | / | / | / | 12.4
O=C1CC(c2ccc(Cl)cc2)CC(=O)C1CS(=O)(=O)c1ccccc1 (stereo unspecified) | i | 24.1 | 4.3 | 5.8 | -3.6 | 30.5
O=[N+]([O-])c1cccc(/C([O-])=C(/C(=S)Nc2ccccc2)[n+]2ccccc2)c1 | i | -7.8 | -2.1 | 1.3 | -1.6 | -18.2
Cc1cc(-c2csc(NC(=O)c3ccc(C#N)cc3)n2)c(C)n1Cc1ccco1 | i | -4.4 | 6.9 | 4.1 | 102.6 | -50.2
